Each structure is given as a SMILES string. Results filed as inconclusive are left out. Values without a mark were called inactive. Active and inactive are the calls of the source. The call rests on the fitted dose curve; in most records, active means well fitted curve in the direction sought with a large enough effect; inconclusive means small, poorly fitted or top-dose-only effect, or another doubt; inactive means no such curve, though single readings can be large; an effect the other way counts as inactive or inconclusive.

The target in the first test is Aldehyde dehydrogenase, mitochondrial (Homo sapiens) (UniProt P05091). Description: qHTS for Inhibitors of the Aldehyde Dehydrogenase Family (ALDH2) Primary screen (AID 2061308).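 Further: plate controls were vehicle for no effect and reference inhibitor for full effect; nearly all actives have a fitted effect of over 55% in size.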 The conditions noted are these: ALDH2 enzyme inhibition qHTS, 1536-well; series mostly up to 56 µM; activity change, negative = inhibition: at the top concentration.
For `O=C1C2=C(CN1c1ccccc1)NC(Nc1nc3ccccc3o1)=NC2c1ccccc1Cl` (stereo not given), the “activity change, negative = inhibition” value is -0.355%.
`CN(Cc1ccco1)c1ncnc2ccc(-c3cccc(Cl)c3)cc12`: the “activity change, negative = inhibition” value is 10.4%.
With `COc1cccc(CNc2ccc(S(=O)(=O)Nc3nc4c(C)cccc4s3)cc2)c1O`, the “activity change, negative = inhibition” value is -7.67%.
With `O=S(=O)(Nc1nccs1)c1ccc(NCc2ccc(Cl)cc2O)cc1`, the “activity change, negative = inhibition” value was 7.03%.
Still for that read-out and setting: the figure for `C[C@@H]1O[C@@H](O[C@H]2[C@@H](OC(=O)[C@]34CCC(C)(C)CC3C3=CCC5[C@@]6(C)C[C@H](O)[C@H](O[C@@H]7O[C@H](CO)[C@@H](O)[C@H](O)[C@H]7O[C@@H]7OC[C@@H](O)[C@H](O)[C@H]7O)[C@@](C)(C(=O)O)C6CC[C@@]5(C)[C@]3(C)CC4)OC[C@H](O)[C@@H]2O)[C@H](O)[C@H](O)[C@H]1O[C@@H]1OC[C@@H](O)[C@H](O)[C@H]1O` (stereo not given in full) is 6.76% [at 11.2 µM].
Regarding `O=C1CCCC2=C1C(c1[nH]ncc1Cl)N=C(Nc1nc3ccc(Cl)cc3o1)N2` (stereo not given), the “activity change, negative = inhibition” value was 1.14%.
On the same count and under the same terms, the figure for `Cc1cnc(NC(=O)c2cc(S(=O)(=O)N(C)C)ccc2N2CCCC2)s1` is 13.1%.
Still for that read-out and setting: the figure for `Fc1ccc(-c2ccc(CNc3nc(-c4ccccc4C(F)(F)F)nc4ccccc34)cc2)cc1C(F)(F)F` is 0.604%; for `Cc1cc(C)nc(NC(=S)N2CCN(c3ncccc3Cl)CC2)c1` it is 12.7%; for `O=C(Nc1ccc2ccccc2c1)Nc1nnc(-c2ccccc2)s1` it is 0.758%.
For the compound `COc1ccc(C2=Nn3c(nnc3-c3ccccc3OC)SC2)cc1O[C@H]1CCOC1`, the “activity change, negative = inhibition” value was 2.81%.
On to `C=CC(C)(C)C12CC3C(=O)N4C(CC5(C(C)(C)C=C)c6ccccc6NC45)C(=O)N3C1Nc1ccccc12` (stereo not given), for which the “activity change, negative = inhibition” value was -4.8% [at 28 µM].
Same read-out and setting: for `COC(=O)c1ccc(N2CCN(S(=O)(=O)c3ccc4c(c3)CC(=O)N4)CC2)cc1` the value was -13.9%; for `O=C(/C=C/n1cnc(-c2cc(C(F)(F)F)cc(C(F)(F)F)c2)n1)NNc1cnccn1`, -1.93%.
On the same count and under the same terms, the figure for `Cc1ccc(OCCn2c(CCNC(=O)Cc3cc(F)ccc3F)nc3ccccc32)cc1` is -16.2%; for `CN(Cc1cccs1)c1ncnc2ccc(-c3ccc4cn(C)nc4c3)cc12` it is -11.7%; for `Cc1ccc(OCCn2c(CCNC(=O)c3cc([N+](=O)[O-])ccc3[N+](=O)[O-])nc3ccccc32)cc1` it is -10.4%.
Consider `CC1CCC2C(C)(C)C(O)CCC2(C)C12Cc1c(O)cc3c(c1O2)C(N)=NC3` (stereo not given), for which the “activity change, negative = inhibition” value was 1.87%.
On to `Cc1cc(C)nc(NC(=S)N2CCN(c3ccc(F)c(F)c3)CC2)c1`, for which the “activity change, negative = inhibition” value was 3.66%.
On to `N#Cc1ccc(NS(=O)(=O)c2ccc3c(c2)CCC(=O)N3)cc1`, for which the “activity change, negative = inhibition” value was -14.8%.
As to `C=C(C)C(=O)OC1[C@@H]2C(=C)C(=O)O[C@@H]2C[C@@H](C)[C@@H]2C=CC(=O)[C@@]12C` (stereo not given in full), the “activity change, negative = inhibition” value is 6.91%.
Regarding `Cc1ccc(S(=O)(=O)Nc2cnccc2C(=O)Nc2nc(-c3ccccc3)cs2)cc1`, the Potency entry is “inactive”.
Consider `O=C1CCc2cc(S(=O)(=O)Nc3ccc4c(c3)OCCO4)ccc2N1`, for which the “activity change, negative = inhibition” value is 7.14%.
Regarding `CC(=O)N1c2ccc(S(=O)(=O)Nc3ccc(C)c(C)c3)cc2CC1C` (stereo not given), the “activity change, negative = inhibition” value was -4.49%.
For the compound `CC(=O)Nc1ccccc1NC(=O)c1cnn2c(C)cc(C)nc12`, the “activity change, negative = inhibition” value is 8.39%.
Same read-out and setting: the figure for `Cc1cc2[nH]c3c(=O)n(Cc4ccccc4F)ncc3c2s1` is 7.57%; for `NC(=O)C1CCN(c2nc(-c3cccc([N+](=O)[O-])c3)cs2)CC1` it is 7.11%.
Consider `COC(=O)C1=C(C)NC(COC(N)=O)=C(C(=O)OC(C)C)C1c1cccc(Cl)c1Cl` (stereo not given), for which the “activity change, negative = inhibition” value is -13.7%.
Still for that read-out and setting: for `COc1ccc(-c2nc3ccccc3n2Cc2ccccc2)cc1COc1ccc(NC(C)=O)cc1` the value was 10.5%.
On the same count and under the same terms, for `N[C@H]1CCN(c2cnc3c(O)ccc(C(=O)O)c3c2)C1` the value was -10.6%; for `Fc1cnc(-c2ccccc2C(F)F)nc1NCc1ccc(-n2ccnn2)cc1`, 86.9%; for `COCC1CCCN(C(=O)CC(c2ccc3c(c2)OCO3)c2c(O)cc(OC)cc2OC)C1` (stereo not given), 3.36% [at 114 µM].
On the same count and under the same terms, for `Fc1ccc(Nc2nc(-c3ccncc3Cl)nc3ccccc23)cc1F` the value was 9.14%; for `O=C1CCCC2=C1C(c1[nH]ncc1Cl)NC(=NCCc1ccc(O)cc1)N2` (stereo not given), 6.64%; for `O=C(CSc1nnc(-c2cccc(S(=O)(=O)N3CCCC3)c2)n1-c1ccccc1)Nc1ccccc1`, 12.2%.
For the compound `COc1ccc(-c2nnc3n2N=C(c2c(OC)cccc2OC)CS3)cc1OC`, the “activity change, negative = inhibition” value is 13.7%.
Same read-out and setting: for `COc1cccc(C2c3c(ncn(-c4ccc(NC(C)=O)cc4)c3=N)Oc3ccc4ccccc4c32)c1` (stereo not given) the value was 0.336%.
Take `Cc1noc(C)c1-c1ccc2ncnc(NCc3ccc(C(F)(F)F)o3)c2c1`: the “activity change, negative = inhibition” value is 0.897%.
In the case of `O=C1c2ccccc2C(=O)N1Cc1ccccn1`, the “activity change, negative = inhibition” value was -1.18%.
With `Fc1cc(Nc2nc(-c3ccncc3)nc3ccccc23)ccc1-c1cccc(OC(F)F)c1`, the “activity change, negative = inhibition” value was 5.17%.

For another test, the target named is Retinaldehyde dehydrogenase 3 (Homo sapiens) (UniProt P47895). Nature of the test: qHTS for Inhibitors of the Aldehyde Dehydrogenase Family (ALDH1A3) Primary screen (AID 2061315).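 Further: plate controls were DMSO vehicle for no effect and reference inhibitor for full effect.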 The note with it: ALDH inhibition qHTS; series mostly up to 56 µM; activity change, negative = inhibition: at the top concentration. For orientation: In qHTS, concentration-response curves come from the screen itself.
On to `O=C1C2=C(CN1c1ccccc1)NC(Nc1nc3ccccc3o1)=NC2c1ccccc1Cl` (stereo not given), for which the “activity change, negative = inhibition” value was -0.267%.
Regarding `CN(Cc1ccco1)c1ncnc2ccc(-c3cccc(Cl)c3)cc12`, the “activity change, negative = inhibition” value was 13.8%.
Regarding `COc1cccc(CNc2ccc(S(=O)(=O)Nc3nc4c(C)cccc4s3)cc2)c1O`, the “activity change, negative = inhibition” value is 10.2%.
Consider `O=S(=O)(Nc1nccs1)c1ccc(NCc2ccc(Cl)cc2O)cc1`, for which the “activity change, negative = inhibition” value was 10.2%.
As to `C[C@@H]1O[C@@H](O[C@H]2[C@@H](OC(=O)[C@]34CCC(C)(C)CC3C3=CCC5[C@@]6(C)C[C@H](O)[C@H](O[C@@H]7O[C@H](CO)[C@@H](O)[C@H](O)[C@H]7O[C@@H]7OC[C@@H](O)[C@H](O)[C@H]7O)[C@@](C)(C(=O)O)C6CC[C@@]5(C)[C@]3(C)CC4)OC[C@H](O)[C@@H]2O)[C@H](O)[C@H](O)[C@H]1O[C@@H]1OC[C@@H](O)[C@H](O)[C@H]1O` (stereo not given in full), the activity change, negative = inhibition was 0.185% [at 11.2 µM].
With `O=C1CCCC2=C1C(c1[nH]ncc1Cl)N=C(Nc1nc3ccc(Cl)cc3o1)N2` (stereo not given), the “activity change, negative = inhibition” value is 6.27%.
Same read-out and setting: the figure for `Cc1cnc(NC(=O)c2cc(S(=O)(=O)N(C)C)ccc2N2CCCC2)s1` is 5.07%; for `Fc1ccc(-c2ccc(CNc3nc(-c4ccccc4C(F)(F)F)nc4ccccc34)cc2)cc1C(F)(F)F` it is 0.489%; for `Cc1cc(C)nc(NC(=S)N2CCN(c3ncccc3Cl)CC2)c1` it is -2.16%.
As for `O=C(Nc1ccc2ccccc2c1)Nc1nnc(-c2ccccc2)s1`, the “activity change, negative = inhibition” value is 1.28%.
Same read-out and setting: for `COc1ccc(C2=Nn3c(nnc3-c3ccccc3OC)SC2)cc1O[C@H]1CCOC1` the value was 1.72%.
On to `C=CC(C)(C)C12CC3C(=O)N4C(CC5(C(C)(C)C=C)c6ccccc6NC45)C(=O)N3C1Nc1ccccc12` (stereo not given), for which the “activity change, negative = inhibition” value is 0.528% [at 28 µM].
Same read-out and setting: the figure for `COC(=O)c1ccc(N2CCN(S(=O)(=O)c3ccc4c(c3)CC(=O)N4)CC2)cc1` is 16.1%; for `O=C(/C=C/n1cnc(-c2cc(C(F)(F)F)cc(C(F)(F)F)c2)n1)NNc1cnccn1` it is 32.6%; for `Cc1ccc(OCCn2c(CCNC(=O)Cc3cc(F)ccc3F)nc3ccccc32)cc1` it is 4.2%.
Consider `CN(Cc1cccs1)c1ncnc2ccc(-c3ccc4cn(C)nc4c3)cc12`, for which the “activity change, negative = inhibition” value was -13.2%.
In the case of `Cc1ccc(OCCn2c(CCNC(=O)c3cc([N+](=O)[O-])ccc3[N+](=O)[O-])nc3ccccc32)cc1`, the “activity change, negative = inhibition” value was -7.31%.
Regarding `CC1CCC2C(C)(C)C(O)CCC2(C)C12Cc1c(O)cc3c(c1O2)C(N)=NC3` (stereo not given), the “activity change, negative = inhibition” value was 11.7%.
Regarding `Cc1cc(C)nc(NC(=S)N2CCN(c3ccc(F)c(F)c3)CC2)c1`, the “activity change, negative = inhibition” value is 28.9%.
On the same count and under the same terms, the figure for `N#Cc1ccc(NS(=O)(=O)c2ccc3c(c2)CCC(=O)N3)cc1` is -6.81%; for `C=C(C)C(=O)OC1[C@@H]2C(=C)C(=O)O[C@@H]2C[C@@H](C)[C@@H]2C=CC(=O)[C@@]12C` (stereo not given in full) it is 1.42%.
Turning to `Cc1ccc(S(=O)(=O)Nc2cnccc2C(=O)Nc2nc(-c3ccccc3)cs2)cc1`, the Potency entry is “inactive”.
In the case of `O=C1CCc2cc(S(=O)(=O)Nc3ccc4c(c3)OCCO4)ccc2N1`, the “activity change, negative = inhibition” value was 0.607%.
Take `CC(=O)N1c2ccc(S(=O)(=O)Nc3ccc(C)c(C)c3)cc2CC1C` (stereo not given): the “activity change, negative = inhibition” value was 15.7%.
Take `CC(=O)Nc1ccccc1NC(=O)c1cnn2c(C)cc(C)nc12`: the “activity change, negative = inhibition” value was 0.472%.
Still for that read-out and setting: the figure for `Cc1cc2[nH]c3c(=O)n(Cc4ccccc4F)ncc3c2s1` is 1.53%; for `NC(=O)C1CCN(c2nc(-c3cccc([N+](=O)[O-])c3)cs2)CC1` it is -5.45%; for `COC(=O)C1=C(C)NC(COC(N)=O)=C(C(=O)OC(C)C)C1c1cccc(Cl)c1Cl` (stereo not given) it is 0.383%.
The same measure, in the same setting: for `COc1ccc(-c2nc3ccccc3n2Cc2ccccc2)cc1COc1ccc(NC(C)=O)cc1` the value was 3.97%; for `N[C@H]1CCN(c2cnc3c(O)ccc(C(=O)O)c3c2)C1`, -5.08%; for `Fc1cnc(-c2ccccc2C(F)F)nc1NCc1ccc(-n2ccnn2)cc1`, -4.8%.
Consider `COCC1CCCN(C(=O)CC(c2ccc3c(c2)OCO3)c2c(O)cc(OC)cc2OC)C1` (stereo not given), for which the “activity change, negative = inhibition” value was -1.89% [at 114 µM].
The same measure, in the same setting: the figure for `Fc1ccc(Nc2nc(-c3ccncc3Cl)nc3ccccc23)cc1F` is 9.16%; for `O=C1CCCC2=C1C(c1[nH]ncc1Cl)NC(=NCCc1ccc(O)cc1)N2` (stereo not given) it is 15.1%; for `O=C(CSc1nnc(-c2cccc(S(=O)(=O)N3CCCC3)c2)n1-c1ccccc1)Nc1ccccc1` it is 9.34%.
Still for that read-out and setting: the figure for `COc1ccc(-c2nnc3n2N=C(c2c(OC)cccc2OC)CS3)cc1OC` is 3.52%; for `COc1cccc(C2c3c(ncn(-c4ccc(NC(C)=O)cc4)c3=N)Oc3ccc4ccccc4c32)c1` (stereo not given) it is 10.5%; for `Cc1noc(C)c1-c1ccc2ncnc(NCc3ccc(C(F)(F)F)o3)c2c1` it is 14.5%.
The same measure, in the same setting: the figure for `O=C1c2ccccc2C(=O)N1Cc1ccccn1` is -0.695%; for `Fc1cc(Nc2nc(-c3ccncc3)nc3ccccc23)ccc1-c1cccc(OC(F)F)c1` it is 0.382%.
